Compound activity deposited in PubChem BioAssay by several laboratories.
A selection: hits, their analogues and other compounds. The true share with any hit is near 32%.
PostGolgi ctrl – growth inhibition of yeast control strain, primary screen, counter-screen for post-Golgi transport modulator project; efflux-deficient yeast background strain, growth absorbance A615, 16 h; inhibition, % at 10 µM; AID 738, 2007; 98,000 tested, 5% active
CYP2C19 activ – human CYP2C19 activators, primary screen, biochemical, luminescence. 96,000 tested, under 10 active. Cytochrome P450 2C19 (Homo sapiens), P33261. recombinant CYP2C19, luciferin-H EGE luminescence; hits give high values; 0 = fully inhibited enzyme, 1 = untreated enzyme. activation factor at 5 µM;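 active means activation factor of at least 2 at 5 µM in the primary screen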;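 further: 0 = wells with 2.5 mM tranylcypromine and 1 = vehicle-only wells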
Target sequence (P33261 whole entry, looked up): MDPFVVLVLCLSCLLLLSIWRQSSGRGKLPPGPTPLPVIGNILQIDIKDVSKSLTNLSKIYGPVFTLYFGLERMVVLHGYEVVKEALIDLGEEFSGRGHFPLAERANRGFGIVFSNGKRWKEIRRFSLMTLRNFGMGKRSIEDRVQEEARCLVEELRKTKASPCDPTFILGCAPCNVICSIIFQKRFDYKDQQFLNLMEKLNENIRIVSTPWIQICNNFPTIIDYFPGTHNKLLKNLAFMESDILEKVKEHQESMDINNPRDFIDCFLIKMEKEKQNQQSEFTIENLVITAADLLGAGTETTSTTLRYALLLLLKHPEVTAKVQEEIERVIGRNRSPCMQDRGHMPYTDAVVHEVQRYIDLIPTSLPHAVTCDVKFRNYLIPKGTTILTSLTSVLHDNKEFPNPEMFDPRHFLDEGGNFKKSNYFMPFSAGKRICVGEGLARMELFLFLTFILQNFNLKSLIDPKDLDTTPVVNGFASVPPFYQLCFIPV
CYP2C9 act – human CYP2C9 activators, primary screen, biochemical, luminescence; activation factor at 5 µM; recombinant CYP2C9, luciferin-H conversion; hits give high values; factor 1 = untreated enzyme, 0 = blocked; Cytochrome P450 2C9 (Homo sapiens), P11712; 96,000 tested, 1.4% active;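 active means activation factor of 2 or more for CYP2C9 at a 5 µM dose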;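 further: 0 = sulfaphenazole-blocked wells and 1 = vehicle-only wells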
CYP2C9 inhib – blockers of cytochrome P450 2C9 activity – biochemical, luminescence, ADME assay, primary screen. P11712. CYP2C9 Supersomes, luciferin-H conversion. inhibition, % at 5 µM. 96,000 tested, 20% active. AID 777, 2007;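 active means blocking of liver enzyme CYP2C9 beyond about 50% at 5 µM, limit read from the data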
CYP2C19 inh – blockers of cytochrome P450 2C19 activity – biochemical, luminescence, ADME assay, primary screen; P33261; CYP2C19 Supersomes, luciferin-H EGE luminescence, 30 min; inhibition, % at 5 µM; 96,000 tested, 21% active; AID 778, 2007;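 active means CYP2C19 inhibition above a set limit at 5 µM in the primary screen, cut at about 50% in these data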;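 further: plate controls were negative control wells for no effect and 2.5 mM tranylcypromine positive control for full effect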
PostGolgi yeast – phenotypic screen on post-Golgi transport, primary screen. post-Golgi transport phenotypic cell assay. inhibition, % at 10 µM. 98,000 tested, 0.9% active;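 further: yeast cells grown in 1536-well plates; yeast grown about 18 h at 30C before absorbance read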
* = called active by the depositor; nt = no result given. Unless noted, no stated cut-off is given here; in the data, active means inhibition above about 30%; inactive means the rest.

SMILES	PostGolgi ctrl	CYP2C19 activ	CYP2C9 act	CYP2C9 inhib	CYP2C19 inh	PostGolgi yeast
COc1cccc2cc(-c3nnc(SCC(=O)Nc4nc(C)cs4)n3C)oc12	8.2	0.8	0.9	12.7	19.1	-4.9
COn1cnnc1-c1ccccc1	0.1	0.7	0.9	5.3	25.1	-5.9
Cc1ccc(Nc2nc(-c3c(C)nc4ccccn34)cs2)cc1	74.8*	0.3	1.9	-92.3	66.7*	-9.0
Cn1c(NC(=O)c2ccc(F)c(F)c2)cc(=O)n(C)c1=O	1.0	0.9	0.8	15.9	10.7	-4.0
CC1(C)Nc2ccc(O)cc2-c2c1ssc2=S	6.7	nt	nt	nt	nt	4.3
COc1ccc(-c2nn(-c3ccccc3)cc2C(=O)NCCCn2ccnc2)cc1	3.0	0	0	98.5*	95.8*	7.2
O=S(=O)(NCc1ccccc1)c1cnc[nH]1	10.5	0.4	0.1	94.6*	62.2*	7.0
COc1cccc(Nc2ncnc3nc[nH]c23)c1	2.8	0.9	0.8	16.3	12.5	-12.8
COc1ccc(N2C(=O)C3CCCN3C2c2ccccc2F)cc1 (configuration not stated)	-0.3	0.8	0.9	11.8	17.8	4.0
CCc1ccccc1NC(=O)CN(c1cccc(OC)c1)S(C)(=O)=O	6.1	0.1	0.4	62.6*	86.3*	-2.7
COc1ccccc1S(=O)(=O)Cc1ccc(C(=O)N2CCN(c3ccccn3)CC2)o1	-6.1	0.5	0.5	51.4*	53.3*	-2.7
Cc1cc(N2CCN(c3ccccc3)CC2)nc(-c2ccccc2)n1	67.3*	0.1	0.5	48.9	85.7*	-1.2
C=C(C)c1cccc(C(C)(C)NC(=O)Nc2ccc3[nH]c(=O)[nH]c3c2)c1	9.8	1	0.9	8.7	3.6	-3.4
COc1ccc(CNC(=O)CSc2ncn[nH]2)cc1	-3.1	0.4	1.1	-14.7	64.9*	-1.2
CCOC(=O)Cc1c(C)nc2c(-c3ccc(OC)cc3)c(C)nn2c1C	8.9	0.8	0.6	40.0	17.5	-11.9
Cn1c(SCC(=O)NCc2cccs2)nnc1-c1ccncc1	7.0	0.9	1	4.7	13.2	0.6
COCCNC(=O)c1onc(CSc2ccccc2F)c1C(=O)O	-1.6	1	0.9	7.1	-3.1	-1.8
Cc1ccc(NC2=NCC(=O)N2Cc2ccc3c(c2)OCO3)c(C)c1	4.1	0	0.2	79.1*	96.4*	-3.5
COc1ccc(Cc2noc(COc3ccc(Cl)cc3)n2)cc1	27.1	0.7	0.8	17.0	27.6	-5.3
CCOC(=O)C(C)Sc1nnc(Cn2c(=O)sc3ccccc32)n1-c1ccccc1 (configuration not stated)	3.1	0.3	0.2	80.3*	69.4*	4.8
O=C(CSc1cn(CCNC(=O)c2ccccc2)c2ccccc12)NCc1ccco1	0.0	0	0	97.2*	99.0*	-0.4
CC(=O)OCC1OC(n2ccc3ccccc32)C(OC(C)=O)C(OC(C)=O)C1OC(C)=O (configuration not stated)	2.2	0.9	0.7	32.7	11.7	-13.2
O=C(Cn1cc2c(n1)CCCCC2)Nc1ccc(F)cc1F	11.7	1	0.8	16.1	3.2	10.6
CSc1sc(C)cc1C1C(C#N)=C(N)N(c2cccnc2)C2=C1C(=O)CC(C)(C)C2 (configuration not stated)	-0.6	1	0.9	12.3	-2.2	-4.7
Cc1ccc(-n2c(CSc3nc(C)cc(C)n3)nnc2SCC(=O)N2CCCC2)cc1	11.5	1	1	3.2	-4.2	4.1
SMILES	PostGolgi ctrl	CYP2C19 activ	CYP2C9 act	CYP2C9 inhib	CYP2C19 inh	PostGolgi yeast
COc1ccc(C(=O)C2CCN(C(=O)c3ccco3)CC2)cc1	2.0	0.5	0.8	24.0	51.2*	8.4
CC(C)(C)NC(=O)CSc1nnc(Cc2ccc3c(c2)OCO3)n1C1CCCCC1	3.3	0.9	0.9	9.8	9.3	1.2
COc1ccc(OC)c(S(=O)(=O)N2c3cc(F)ccc3CCC2C)c1 (configuration not stated)	4.5	0.1	0.4	60.8*	87.8*	8.4
O=C(CN1CCC(c2nc3ccccc3[nH]2)CC1)NCc1ccc2c(c1)OCO2	3.5	0.9	0.7	25.6	6.9	1.4
CC(C)(C)n1nnnc1C(c1cccs1)N1CCN(Cc2ccc3c(c2)OCO3)CC1 (configuration not stated)	4.3	0.5	0.6	38.3	52.7*	-2.9
Cc1ccccc1C(=O)Nc1ccccc1	-3.6	1.1	1.2	-15.9	-8.4	-6.5
CC(=O)c1c(C)[nH]c(C(=O)NCCN2CCC(C)CC2)c1C	4.7	1.1	1	-2.4	-7.3	12.3
CCCCNC(=O)c1onc(CSc2ccccc2CC)c1C(=O)O	-9.8	0.8	0.3	71.6*	15.9	12.3
COc1ccc(-c2cc(=O)[nH]c(NCc3ccccc3)n2)cc1	27.2	0.9	1	0.9	13.0	7.0
O=[N+]([O-])c1nn(-c2ccccc2)n(O)c1=NCc1ccc2c(c1)OCO2	2.4	0.2	0.5	52.9*	77.2*	-7.8
COc1cccc(-n2sc3c(c2=S)-c2cc(OC)ccc2NC3(C)C)c1	6.2	0.9	0.3	68.7*	12.2	-7.2
O=C(Cn1ncc2c(=O)oc3ccccc3c21)N(Cc1ccco1)C1CCCCC1	12.7	nt	nt	nt	nt	6.0
Cc1cc2nc(C3CCN(CC4COc5ccccc5O4)CC3)[nH]c2cc1C (configuration not stated)	34.3*	0.5	0.6	41.2	53.9*	40.6*
COc1ccc(-c2csc(Nc3cccnc3)n2)cc1OC	21.2	0.2	0.8	21.9	79.1*	0.9
Nc1sccc1C(=O)c1ccccc1	1.5	1.1	0.9	9.7	-11.1	8.1
CCOc1ccc(N(CC(=O)Nc2ccccc2)S(C)(=O)=O)cc1	0.6	0.1	0.3	70.0*	87.8*	2.8
COc1cnc(-c2ccccn2)nc1Oc1cccc(Cl)c1	19.3	0.9	0.9	8.3	10.8	16.2
Cc1ccccc1CSc1ncc(C#N)c(N)n1	16.7	0.5	0.8	19.3	49.3	6.3
CCC(=O)Nn1cnc2c(c1=O)C1(CCCCC1)Cc1ccccc1-2	30.9*	0.6	1.1	-8.7	42.3	3.2
